Experimental data as given in the supplement of paper PMC9694430.

Tests used:
Assay in all cases: thermal shift delta Tm vs DMSO control; higher = stronger stabilization (binding)
Conditions in all cases: 12.5 µM; protein concentration 2 µM
LOC_OS01G57100-cb003 = system: LOC_OS01G57100-cb003
Summary of the method: (§1)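 Heating from 25°C to 95°C at 0.05°C/s, fluorescence was recorded for 19.5 μl wells of 2 μM E. coli-expressed, purified rice kinase domain in 100 mM potassium phosphate pH 7.5, 150 mM NaCl, 10% glycerol and 5 × SYPRO Orange with compound in DMSO. Boltzmann fits gave melting temperatures for this differential scanning fluorimetry assay. The shift reported is the mean of three replicates against the DMSO-only protein.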

LOC_OS01G60330-cb001 = system: LOC_OS01G60330-cb001
Summary of the method: as §1

LOC_OS01G60700-cb002 = system: LOC_OS01G60700-cb002
Summary of the method: as §1

LOC_OS01G63280-cb003 = system: LOC_OS01G63280-cb003
Summary of the method: as §1

LOC_OS01G67340-cb003 = system: LOC_OS01G67340-cb003
Summary of the method: as §1

LOC_OS01G70970-cb002 = system: LOC_OS01G70970-cb002
Summary of the method: as §1

LOC_OS02G07810-cb001 = system: LOC_OS02G07810-cb001
Summary of the method: as §1

LOC_OS02G08530-cb003 = system: LOC_OS02G08530-cb003
Summary of the method: as §1

LOC_OS02G14120-cb001 = system: LOC_OS02G14120-cb001
Summary of the method: as §1

LOC_OS02G17970-cb001 = system: LOC_OS02G17970-cb001
Summary of the method: as §1

LOC_OS02G45750-cb003 = system: LOC_OS02G45750-cb003
Summary of the method: as §1

LOC_OS02G54510-cb004 = system: LOC_OS02G54510-cb004
Summary of the method: as §1

LOC_OS03G04050-cb001 = system: LOC_OS03G04050-cb001
Summary of the method: as §1

LOC_OS03G12390-cb001 = system: LOC_OS03G12390-cb001
Summary of the method: as §1

LOC_OS03G27990-cb004 = system: LOC_OS03G27990-cb004
Summary of the method: as §1

LOC_OS03G50450-cb001 = system: LOC_OS03G50450-cb001
Summary of the method: as §1

LOC_OS03G50810-cb003 = system: LOC_OS03G50810-cb003
Summary of the method: as §1

LOC_OS04G35114-cb001 = system: LOC_OS04G35114-cb001
Summary of the method: as §1

LOC_OS04G38480-cb003 = system: T1, LOC_OS04G38480-cb003
T1 sequence (whole entry): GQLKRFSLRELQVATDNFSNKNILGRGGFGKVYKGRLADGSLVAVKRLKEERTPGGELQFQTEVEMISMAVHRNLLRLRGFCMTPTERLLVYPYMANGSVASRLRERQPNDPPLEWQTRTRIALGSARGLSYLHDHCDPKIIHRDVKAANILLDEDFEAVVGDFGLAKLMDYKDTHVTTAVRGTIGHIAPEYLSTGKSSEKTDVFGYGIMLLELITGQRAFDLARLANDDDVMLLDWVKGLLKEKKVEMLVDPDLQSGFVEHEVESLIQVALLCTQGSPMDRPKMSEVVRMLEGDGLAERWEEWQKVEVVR
Summary of the method: as §1

LOC_OS04G41100-cb001 = system: T2, LOC_OS04G41100-cb001
T2 sequence (whole entry): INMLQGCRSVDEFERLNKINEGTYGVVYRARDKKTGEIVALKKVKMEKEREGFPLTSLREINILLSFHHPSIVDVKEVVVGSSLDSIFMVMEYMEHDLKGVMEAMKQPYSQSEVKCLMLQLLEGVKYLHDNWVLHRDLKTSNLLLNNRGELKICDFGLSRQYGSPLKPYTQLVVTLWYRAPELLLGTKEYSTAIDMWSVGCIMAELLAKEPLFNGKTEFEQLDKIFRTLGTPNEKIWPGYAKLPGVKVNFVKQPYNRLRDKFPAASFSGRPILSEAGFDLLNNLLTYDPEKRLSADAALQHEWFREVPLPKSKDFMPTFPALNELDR
Summary of the method: as §1
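Note: purified Escherichia coli-expressed rice kinase domain construct.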

| Compound | thermal shift delta Tm (LOC_OS01G57100-cb003) [°C] | thermal shift delta Tm (LOC_OS01G60330-cb001) [°C] | thermal shift delta Tm (LOC_OS01G60700-cb002) [°C] | thermal shift delta Tm (LOC_OS01G63280-cb003) [°C] | thermal shift delta Tm (LOC_OS01G67340-cb003) [°C] | thermal shift delta Tm (LOC_OS01G70970-cb002) [°C] | thermal shift delta Tm (LOC_OS02G07810-cb001) [°C] | thermal shift delta Tm (LOC_OS02G08530-cb003) [°C] | thermal shift delta Tm (LOC_OS02G14120-cb001) [°C] | thermal shift delta Tm (LOC_OS02G17970-cb001) [°C] | thermal shift delta Tm (LOC_OS02G45750-cb003) [°C] | thermal shift delta Tm (LOC_OS02G54510-cb004) [°C] | thermal shift delta Tm (LOC_OS03G04050-cb001) [°C] | thermal shift delta Tm (LOC_OS03G12390-cb001) [°C] | thermal shift delta Tm (LOC_OS03G27990-cb004) [°C] | thermal shift delta Tm (LOC_OS03G50450-cb001) [°C] | thermal shift delta Tm (LOC_OS03G50810-cb003) [°C] | thermal shift delta Tm (LOC_OS04G35114-cb001) [°C] | thermal shift delta Tm (LOC_OS04G38480-cb003) [°C] | thermal shift delta Tm (LOC_OS04G41100-cb001) [°C] |
| --- | --- | --- | --- | --- | --- | --- | --- | --- | --- | --- | --- | --- | --- | --- | --- | --- | --- | --- | --- | --- |
| O=C(NCCCNc1nc(Nc2cccc(NC(=O)N3CCCC3)c2)ncc1I)c1cccs1 | 1.91 | 11.8 | 0.35 | 0.47 | 2.07 | 8.4 | 1.11 | 2.77 | 9.13 | 0.49 | 14.3 | 1.24 | 0.97 | 7.32 | 0.57 | 6.67 | 6.52 | 7.01 | 3.4 | 2.91 |
| O=C(Nc1nccs1)C(c1cc(F)ccc1O)N1Cc2ccccc2C1=O (stereo not given) | 0.29 | 1.19 | 0.64 | -0.09 | 1.06 | 0.42 | 0.12 | 0.39 | 0.47 | 0.37 | 0.19 | 0.2 | -0.02 | -0.36 | 0.06 | -0.38 | 0.01 | 0.12 | 0.41 | 0.1 |
| C1=N/C2=N/c3ccc(OCCN4CCCC4)c(c3)COC/C=C/COCc3cccc(c3)C(=C1)N2 [Pacritinib (SB1518)] | 1.85 | 6.01 | 0.7 | 2.88 | 1.79 | 2.62 | 0.11 | 4.85 | 11.4 | 0.42 | 8.5 | 3.05 | 0.14 | 4.32 | 4.35 | 3.76 | 7.67 | 10.9 | 3.66 | 5.39 |
| O=C1NC(=O)/C(=C/c2ccc(-c3ccc(F)cc3O)o2)S1 | 4.13 | 9.64 | 1.12 | 23.4 | 5.05 | 4.18 | 2.79 | 1.57 | 2.56 | 1.7 | 2.33 | 0.67 | 1.72 | 5.37 | 1.51 | 3.59 | 2.55 | 4.85 | 4.16 | 1.17 |
| Clc1ccc(Nc2nnc(Cc3ccncc3)c3ccccc23)cc1 [Vatalanib (PTK787) 2HCl] | 1.4 | 1.02 | 5.09 | 2.03 | -0.72 | 0.27 | 0.26 | 0.34 | -0.4 | 0.47 | 0.06 | 0.03 | 0.21 | -0.24 | 0.02 | -0.09 | -0.01 | 0.3 | -0.05 | 0.49 |
| CC(C)CC(=O)Nc1n[nH]c2c1CN(C(=O)C1CCN(C)CC1)C2(C)C | 1.01 | 1.35 | 0.94 | 0.65 | 0.25 | 0.19 | 1.09 | 0.95 | 0.04 | 1.36 | 0.62 | 0.36 | 0.36 | 0.64 | 0.15 | 0.29 | 1.12 | 0.47 | 0.59 | 3.27 |
| N#Cc1ccc(-c2c(-c3ncn[nH]3)sc(N3CCOCC3)c2C#N)c(F)c1 | 0.86 | 1.05 | 1.22 | 0.44 | 0.56 | 0.2 | 0.75 | 0.69 | 1.41 | 1.24 | 1.03 | 0.27 | 0.35 | 0.25 | 0.22 | 0 | 0.37 | 0.45 | 1.64 | 0.49 |
| COc1cc2c(Oc3ccc(NC(=O)C4(C(=O)Nc5ccc(F)cc5)CC4)cc3F)ccnc2cc1OCCCN1CCOCC1 | 0.61 | 1.45 | 0.58 | 0.93 | 3.45 | 2.5 | 1.74 | 1.31 | 7.45 | 0.62 | 3.41 | 2.08 | 0.79 | 0.18 | 0.69 | 0.65 | 3.35 | 3.93 | 3.42 | 1.7 |
| Cc1ncc(CCCN(C)C)cc1Nc1ncc2c(n1)-c1ccc(C(F)(F)F)cc1NC(=S)C2 | 1.69 | 0.92 | 1.39 | 0.8 | 0.49 | 0.65 | 0.56 | 1.89 | 0.46 | 1.61 | 1.25 | 0.09 | 0.4 | 3.03 | 0.91 | 0.13 | 0.62 | 0.02 | 0.51 | 0.47 |
| Cc1ccc(Nc2cc(N[C@@H]3CCCC[C@@H]3N)nnc2C(N)=O)nc1C | 2.34 | 1.23 | 1.25 | 0.77 | 0.39 | 2.01 | 0.12 | 2.54 | 5.04 | 1.48 | 2.16 | 0.73 | 0.52 | 2.19 | 1.5 | 1.66 | 1.11 | 1.06 | 1.11 | 0.51 |
| C=CC(=O)Nc1cccc(Oc2nc(Nc3ccc(N4CCN(C)CC4)cc3)nc3ccsc23)c1 | 2.41 | 0.93 | 3.14 | 0.86 | 0.85 | 1.8 | 1.13 | 2.66 | 3.63 | 2.18 | 1.44 | 0.64 | 0.99 | 1.24 | 1.38 | 1.3 | 1.96 | 2.13 | 2.26 | 0.71 |
| NC1(c2ccc(-c3nc4ccn5c(=O)[nH]nc5c4cc3-c3ccccc3)cc2)CCC1 | -0.32 | 1.3 | 1.21 | -0.33 | -0.9 | 0.31 | 0.4 | 0.46 | -0.05 | 1.42 | -0.2 | 0.21 | 0.25 | -0.32 | 0.81 | 0.2 | -0.2 | 0.61 | -0.22 | 0.57 |
| O=C(O)c1ccc2c3c1cccc3c(=O)n1c3ccccc3nc21 | 1.73 | 3.73 | 1 | 0.76 | 1 | 0.87 | 0.5 | 0.93 | 3.53 | 0.44 | 3.28 | 0.56 | 0.18 | 2.82 | 0.62 | 0.23 | 0.91 | 2.73 | 2.31 | 1.19 |
